Tb PYK inh: qHTS of Trypanosoma Brucei Inhibitors. pyruvate kinase (Trypanosoma brucei), Q57TT1. TbPYK enzyme, Kinase-Glo Plus ATP luminescence, 45 min. Potency, µM (series often up to 76.8 µM), without a hit: at the highest dose activity, negative = inhibition, most hits filed as inhibitors. 410,000 compounds, 0.12% hits. AID 624173, 2012; note: potency is the fitted concentration of half-maximal effect; % is set by controls: 0 for no effect and ±100 for the full control effect; nearly all actives have a fitted effect of over 50% in size
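Activity of T. brucei pyruvate kinase was followed by Kinase-Glo Plus luminescence after the enzyme reacted 45 min at room temperature with 130 uM ADP (final) and substrate. Test compounds were added before ADP at multiple concentrations.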
Sm TGR inh: qHTS Assay for the Inhibitors of Schistosoma Mansoni Peroxiredoxins; purified TGR, DTNB reduction, TNB absorbance 405 nm; 360,000 compounds, 3% hits; Potency, µM (titrated, usually from 114 µM), for the others: at the top dose activity change, negative = inhibition, most hits filed as inhibitors; Schistosoma mansoni thioredoxin glutathione reductase (TGR), Q962Y6; AID 485364, 2010; note: potency is the fitted concentration of half-maximal effect; % is set by controls: 0 for no effect and ±100 for the full control effect; nearly all actives have a fitted effect of over 60% in size
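TGR 20 nM + NADPH 100 uM (dispensed conc.), cpd preinc 15 min RT; start with NADPH (500 uM addition) then DTNB (15 mM addition). Kinetic TNB absorbance, 405 nm filter. Four-parameter Hill fit across titration.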
Cycloheximide cs: Cycloheximide Counterscreen for Small Molecule Inhibitors of Shiga Toxin; 300,000 compounds, 12% hits; AID 2314, 2010; max response, %; cell reporter, cycloheximide protein synthesis inhibition counterscreen; in the data active = max response mostly above about 13%, no sharp cut-off; inactive = mostly below about 14%; note: read at 38.3 µM for the half of the compounds with a filed dose; 0% is about no effect
Shiga toxin inh: A qHTS for Small Molecule Inhibitors of Shiga Toxin. Vero cells, Shiga toxin protein synthesis inhibition reporter. inhibition, % at 38.7 µM. 290,000 compounds, 9.2% hits. AID 2315, 2010; in the data active = inhibition mostly above about 28%, no sharp cut-off; inactive = mostly below about 43%; note: 0% is about no effect
LmPK inhibitor: qHTS Assay for Inhibitors of Leishmania Mexicana Pyruvate Kinase (LmPK); purified LmPK, Kinase-Glo ATP luminescence, 1 h; 290,000 compounds, 0.37% hits; AID 1721, 2009; Potency, µM (doses to about 57.5 µM), inactives show at the top dose activity change, negative = inhibition, actives largely listed as inhibitors; note: potency is the fitted concentration of half-maximal effect; % is set by controls: 0 for no effect and ±100 for the full control effect
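Pyruvate kinase activity monitored as ATP production (luciferase luminescence). Conditions: 0.1 nM enzyme, 0.5 mM PEP, 0.1 mM ADP, 1 h, RT; normalized against uninhibited and no-enzyme wells.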
Giardia FBPA inh-1: qHTS Assay for Inhibitors of Fructose-1,6-bisphosphate Aldolase from Giardia Lamblia | A8B2U2 | purified Giardia FBPA | Potency, µM (doses to about 59.6 µM), for the others: top-dose activity, negative = inhibition, actives largely listed as inhibitors | 290,000 compounds, 0.71% hits; note: potency is the fitted concentration of half-maximal effect; % is set by controls: 0 for no effect and ±100 for the full control effect; nearly all actives have a fitted effect of over 55% in size
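Giardia FBPA (40 nM reagent) was preincubated 10 min at RT with compound (up to 57.5 uM final), then substrate plus GAPDH/TPI/NAD/arsenate coupling system with diaphorase/resazurin was added; resorufin fluorescence (525/598 nm) was read after 20 min.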
Giardia growth: qHTS Assay for Inhibitors of Fructose-1,6-bisphosphate Aldolase from Giardia Lamblia: Giardia lamblia growth inhibition; shares compounds with Giardia FBPA inh-1; Giardia lamblia trophozoite growth inhibition; Potency, µM (highest dose often 57.5 µM), inactives show at the highest dose activity change, negative = inhibition, most hits filed as inhibitors; 1,500 compounds, 5% hits;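 note: potency is the fitted concentration of half-maximal effect; trophozoites exposed to compound for 48 h at 37 °C; % is set by controls: 0 for no effect and ±100 for the full control effect; nearly all actives have a fitted effect of over 70% in size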
Mammal cell tox: qHTS Assay for Inhibitors of Fructose-1,6-bisphosphate Aldolase from Giardia Lamblia: Mammalian cellular toxicity; AID 2786, 2010; Potency, µM (series often up to 57.5 µM), for the others: top-dose viability change, negative = toxicity, most hits filed as inhibitors; shares compounds with Giardia FBPA inh-1; mammalian cell viability counter-screen, qHTS; 1,500 compounds, 4% hits;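 note: Chinese hamster ovary cells used as mammalian cytotoxicity surrogate; viability measured as cellular ATP by luminescence; potency is the fitted concentration of half-maximal effect; compound exposure lasted 48 h before reading; % is set by controls: 0 for no effect and ±100 for the full control effect; nearly all actives have a fitted effect of over 60% in size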
Giardia FBPA inh-2: qHTS Assay for Inhibitors of Fructose-1,6-bisphosphate Aldolase from Giardia Lamblia: Primary screen confirmation; shares compounds with Giardia FBPA inh-1; purified Giardia aldolase enzyme activity, qHTS; Potency, µM (titrated, usually from 57.5 µM), for the others: at the highest dose activity change, negative = inhibition, usual class: inhibitors; 1,500 compounds, 5% hits; note: potency is the fitted concentration of half-maximal effect; % is set by controls: 0 for no effect and ±100 for the full control effect; nearly all actives have a fitted effect of over 45% in size
Rabbit aldolase: qHTS Assay for Inhibitors of Fructose-1,6-bisphosphate Aldolase from Giardia Lamblia: Rabbit FBPA Selectivity. Potency, µM (series often up to 57.5 µM), for inactives: top-dose activity, negative = inhibition, most hits filed as inhibitors. 1,500 compounds, 4% hits. shares compounds with Giardia FBPA inh-1. Rabbit muscle FBPA enzyme inhibition, selectivity counter-screen; note: potency is the fitted concentration of half-maximal effect; % is set by controls: 0 for no effect and ±100 for the full control effect; nearly all actives have a fitted effect of over 60% in size
Target sequence (P00883 whole entry, looked up): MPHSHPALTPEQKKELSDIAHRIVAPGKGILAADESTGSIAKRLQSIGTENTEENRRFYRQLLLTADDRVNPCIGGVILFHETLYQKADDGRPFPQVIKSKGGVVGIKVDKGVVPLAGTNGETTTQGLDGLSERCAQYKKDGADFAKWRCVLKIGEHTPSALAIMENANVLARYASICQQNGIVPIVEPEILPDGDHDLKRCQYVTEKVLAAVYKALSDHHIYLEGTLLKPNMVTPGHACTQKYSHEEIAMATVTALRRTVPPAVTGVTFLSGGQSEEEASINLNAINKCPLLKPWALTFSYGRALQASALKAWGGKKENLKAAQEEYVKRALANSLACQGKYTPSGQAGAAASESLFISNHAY
GAPDH coupling: qHTS Assay for Inhibitors of Fructose-1,6-bisphosphate Aldolase from Giardia Lamblia: Coupling assay counterscreen confirmation; Potency, µM (series often up to 57.5 µM), for the others: at the top dose activity change, negative = inhibition, most hits filed as inhibitors; shares compounds with Giardia FBPA inh-1; AID 2795, 2010; 1,500 compounds, 6% hits; GAPDH coupling enzyme counterscreen, biochemical, qHTS; note: potency is the fitted concentration of half-maximal effect; % is set by controls: 0 for no effect and ±100 for the full control effect; nearly all actives have a fitted effect of over 55% in size
* = called active by the depositor; ? = inconclusive; / = no result given; [ ] = remark or other dose. This excerpt belongs to a sample that is enriched for hits. Unless noted, calls come from the whole dose curve; as a rule, active = well fitted curve in the direction sought with a large enough effect; inconclusive = small, poorly fitted or top-dose-only effect, or another doubt; inactive = no such curve, though single readings can be large; an effect the other way counts as inactive or inconclusive.

SMILES | Tb PYK inh | Sm TGR inh | Cycloheximide cs | Shiga toxin inh | LmPK inhibitor | Giardia FBPA inh-1 | Giardia growth | Mammal cell tox | Giardia FBPA inh-2 | Rabbit aldolase | GAPDH coupling
CN(Cc1ccccc1)C(=S)NC(=O)c1cccs1 | ? | -21.6% | 8.1 | 2.1 | -0.1% | 12.6µM* | ? | -20.4% | 2.5% | 8.4% | 12.6%
O=C(CSc1nccn1Cc1ccc(F)cc1)Nc1ccc(F)cc1F | 0.2% | 4.0% | 6.9 | -11.8 | -6.5% | / | / | / | / | / | /
COc1ccc(-n2ncc3c2CC(C)(C)CC3NC(=O)c2ccc(OC)o2)cc1 (stereo not drawn) | -5.9% | -18.1% | -2.2 | 2.8 | 1.5% | 5.9% | / | / | / | / | /
Cc1ccc(C(=O)Nc2ccc(S(=O)(=O)Nc3ncccn3)cc2)cc1[N+](=O)[O-] | 3.7% | 0.0% | -1.1 | -6.2 | -4.0% | 25.1µM* | -13.7%[10.4 µM] | 3.5% | -7.0% | 7.2% | -17.0%
CCCc1nc2ccccc2n1CC(O)COc1ccc(C(=O)OC)cc1 (stereo not drawn) | -0.5% | 2.6% | / | / | / | / | / | / | / | / | /
Cc1cc(NC(=O)CN(C)CCOc2ccccc2)ccc1Br | 25.6% | 2.0% | 2.9 | 17.8 | -2.3% | 15.8µM* | ? | 13.2% | -9.1% | 5.2% | -4.1%
Cc1c(C(=O)N2CCC(C)CC2)c(S(=O)(=O)N(Cc2ccccc2)C(C)(C)C)c(C)n1C | 0.0% | -2.7% | / | / | / | / | / | / | / | / | /
CC(=O)Nc1ccc(NC(=O)COC(=O)/C=C/c2ccc3c(c2)OCO3)cc1 | -7.3% | -10.9% | / | / | / | / | / | / | / | / | /
CCCOc1ccc(C(=O)Nc2ccc(NC(=O)c3cccc(Cl)c3)cc2)cc1 | 6.9% | 6.2% | / | / | / | / | / | / | / | / | /
NC(=NCc1ccc2c(c1)OCO2)NC(=O)c1ccccc1 | -13.9% | / | -3.2 | 1.7 | -3.4% | 1.41µM* | 12.7%[38.3 µM] | -4.3% | -6.6% | -0.1% | 6.9%
CC1=CC(=O)NP(=O)(Oc2ccc3ccccc3c2)N1 (stereo not drawn) | ? | ? | -5.2 | 34.0 | -7.3% | 15.8µM* | ? | 10.3% | -17.5% | 7.2% | 12.0%
COc1ccc2oc(=O)c(-c3csc(-c4ccc(Br)cc4)n3)cc2c1 | 0.2% | 0.0% | / | / | / | / | / | / | / | / | /

High-throughput results deposited in PubChem BioAssay by National Center for Advancing Translational Sciences (NCATS).
